What all share (type): functional
The subject of assay [1] is Plasmodium falciparum. Nature of the assay: GSK_TCMDC: Inhibition of Plasmodium falciparum 3D7 in whole red blood cells, using parasite LDH activity as an index of growth. Test compounds present at 2uM.
The test system of assay [2] is Plasmodium falciparum. Nature of the assay: GSK_TCMDC: Inhibition of Plasmodium falciparum Dd2 in whole red blood cells, using parasite LDH activity as an index of growth. Test compounds present at 2uM.
The test system of the next assay is HepG2. Nature of the assay: GSK_TCMDC: Percent inhibition of human HepG2 cell line. Test compounds present at 10uM.

Turning to `CC(C)(C)C(=O)Oc1ccc(CC2NCCc3cc(OC(=O)C(C)(C)C)c(OC(=O)C(C)(C)C)cc32)cc1OC(=O)C(C)(C)C` (configuration not stated), the results for the Inhibition with Plasmodium falciparum [1], with Plasmodium falciparum [2] and in the assay on HepG2 were 97%, 96% and 3%, respectively.

Take `S=C(NCCc1ccccc1)Nc1ccc2ncsc2c1`: the Inhibition (as a rule, the percentage by which the read-out fell short of the control) in the assay on Plasmodium falciparum [1] amounted to 96%; in the assay with Plasmodium falciparum [2], 3%; in the assay on HepG2, 0%.

`CN(C)Cc1cccc(-c2cnc(N)c(-c3nc4cc(S(C)(=O)=O)ccc4[nH]3)c2)c1.O=C(O)C(F)(F)F`: the Inhibition with Plasmodium falciparum [1] came to 100%; in the assay on Plasmodium falciparum [2] it was 61%; in the assay on HepG2, 27%.

In the case of `Cc1ccc(Nc2nc(C)cc(NC3CC3)n2)cc1`, the Inhibition in the assay on Plasmodium falciparum [1] was 97%; with Plasmodium falciparum [2], 15%; with HepG2, 0%.

In the case of `CCCCOP(=O)(OCCCC)C(=Cc1ccc(O)c2ccccc12)P(=O)(OCCCC)OCCCC`, the figures for the Inhibition in the assay on Plasmodium falciparum [1], with Plasmodium falciparum [2] and in the assay on HepG2 were 84%, 64% and 1%, respectively.

Regarding `COc1ccc(Cn2c(Nc3cccc(C(F)(F)F)c3)nc3cc(C(=O)NC(C)C)cnc32)cc1Cl`, the Inhibition was determined as 85% in the assay with Plasmodium falciparum [1], 81% in the assay on Plasmodium falciparum [2] and 0% in the assay on HepG2.

As to `CCNC(=O)N1CCc2ccc(Oc3nc(NCc4ccccc4OC)ncc3C)cc2CC1.O=C(O)C(F)(F)F`, the Inhibition is on record as 83% in the assay with Plasmodium falciparum [1], 76% in the assay on Plasmodium falciparum [2] and 0% with HepG2.

In the case of `N#Cc1ccc(-n2cc(C(=O)Nc3ccc4c(c3)CCN(C3CCC3)CC4)c(C(F)(F)F)n2)cc1.O=C(O)C(F)(F)F`, the results for the Inhibition in the assay on Plasmodium falciparum [1], in the assay on Plasmodium falciparum [2] and in the assay on HepG2 were 100%, 99% and 37%, respectively.

Consider `Fc1ccc2[nH]c(-c3cccc(-c4ccc(CNCCc5ccncc5)cc4)c3)nc2c1.O=C(O)C(F)(F)F`, for which the values for the Inhibition with Plasmodium falciparum [1], in the assay with Plasmodium falciparum [2] and in the assay with HepG2 were 99%, 100% and 44%, respectively.

`COc1cccc(-c2cnc(-c3ccncc3)nc2C2CCN(Cc3ccc(NC(C)=O)cc3)CC2)c1`: the Inhibition in the assay on Plasmodium falciparum [1] is given as 89%; with Plasmodium falciparum [2], 0%; with HepG2, 17%.

On to `O=C(Nc1cccc(-c2ccc(CN3CCNCC3)cc2)c1)c1cccc(Cl)c1.O=C(O)C(F)(F)F`, for which the values for the Inhibition in the assay on Plasmodium falciparum [1], in the assay with Plasmodium falciparum [2] and with HepG2 were 92%, 4% and 30%, respectively.

As to `CC(C)CCNC(=N)Nc1ccc(OCCCCCOc2ccc(NC(=N)NCCC(C)C)cc2)cc1`, the Inhibition in the assay with Plasmodium falciparum [1] is listed as 85%; in the assay on Plasmodium falciparum [2] it was 67%; with HepG2 it was 14%.

In the case of `Cl.NCc1ccc(-c2ccc3c(N)nccc3c2)cc1`, the figures for the Inhibition in the assay with Plasmodium falciparum [1], in the assay with Plasmodium falciparum [2] and with HepG2 were 100%, 92% and 28%, respectively.

Consider `Cc1ccccc1C1CCN(C2CCC(NC(=O)/C=C/c3cccc(Cl)c3)CC2)CC1` (configuration not stated), for which the Inhibition with Plasmodium falciparum [1] was 98%; in the assay on Plasmodium falciparum [2] it was 34%; with HepG2, 70%.

As to `COc1cc(N)c(Cl)cc1C(=O)NCC1CCN(c2nc(C)cc(C)n2)CC1`, the Inhibition turned out to be 96% in the assay with Plasmodium falciparum [1], 95% in the assay on Plasmodium falciparum [2] and 0% with HepG2.

With `Cn1cccc1C(=O)C(=O)Nc1ccc(-c2ccc(-c3nc4cc(F)ccc4[nH]3)cc2)cc1`, the Inhibition is given as 92% in the assay on Plasmodium falciparum [1], 33% in the assay on Plasmodium falciparum [2] and 44% in the assay on HepG2.

Turning to `Cc1cc(I)ccc1Nc1nc2nonc2nc1Nc1ccc(I)cc1C`, the Inhibition with Plasmodium falciparum [1] is listed as 100%; in the assay on Plasmodium falciparum [2], 96%; with HepG2, 78%.

Take `Cc1cc(N)c2cc(NC(=O)c3cc4ccccc4s3)ccc2n1`: the Inhibition in the assay on Plasmodium falciparum [1] is 100%; in the assay with Plasmodium falciparum [2] it was 99%; with HepG2 it was 100%.

For `Cl.N=C(N)Nc1nccc(NCc2ccccc2)n1`, the Inhibition in the assay with Plasmodium falciparum [1] is reported as 88%; in the assay on Plasmodium falciparum [2], 48%; in the assay with HepG2 it was 95%.

Regarding `CC1(C)N=C(N)N=C(N)N1c1ccccc1.Cl`, the Inhibition in the assay with Plasmodium falciparum [1] came out at 98%; in the assay on Plasmodium falciparum [2], 1%; with HepG2, 16%.

On to `COc1ccc(-c2ccc(NC(=O)c3cccc(Cl)c3)cc2)cc1CN(C)CCN(C)C.O=C(O)C(F)(F)F`, for which the Inhibition in the assay with Plasmodium falciparum [1] worked out at 100%; in the assay on Plasmodium falciparum [2], 35%; in the assay with HepG2, 22%.

Turning to `COc1ccc(CNCc2ccc(-c3ccc(-c4nc5cccc(C)c5[nH]4)s3)cc2)cc1.O=C(O)C(F)(F)F`, the Inhibition in the assay with Plasmodium falciparum [1] is 100%; in the assay on Plasmodium falciparum [2] it was 89%; in the assay with HepG2 it was 54%.

Take `Cc1ccccc1Nc1nc(NCCCO)c2ccccc2n1.Cl`: the Inhibition in the assay on Plasmodium falciparum [1] stood at 83%; in the assay on Plasmodium falciparum [2] it was 50%; with HepG2, 0%.

On to `Fc1ccc2[nH]c(-c3cccc(-c4cccc(CN5CCN(c6cnccn6)CC5)c4)c3)nc2c1.O=C(O)C(F)(F)F`, for which the Inhibition amounted to 93% in the assay on Plasmodium falciparum [1], 35% with Plasmodium falciparum [2] and 17% in the assay with HepG2.

On to `N=C(N)Nc1nc(-c2ccc(NC(=O)Nc3cccc(-c4csc(NC(=N)N)n4)c3)cc2)cs1`, for which the Inhibition is 94% in the assay on Plasmodium falciparum [1], 80% in the assay with Plasmodium falciparum [2] and 0% in the assay with HepG2.

In the case of `COc1cc(N(Cc2ccc(F)cc2)C(=O)c2ccc(-c3ccccc3)cc2)ccc1OCCN1CCCC1.Cl`, the values for the Inhibition in the assay on Plasmodium falciparum [1], with Plasmodium falciparum [2] and with HepG2 were 93%, 4% and 11%, respectively.

`COc1cc(C(=O)NCCCN2CCN(c3cc(Cl)ccc3OC)CC2)ccc1-c1nc2cc(Cl)c(Cl)cc2[nH]1`: the Inhibition with Plasmodium falciparum [1] is on record as 100%; in the assay on Plasmodium falciparum [2] it was 99%; with HepG2, 12%.

For `COc1ccc2nccc(N3CCC(O)(CCNCc4ccc5c(n4)NC(=O)CS5)CC3)c2n1.Cl`, the Inhibition with Plasmodium falciparum [1] is 99%; in the assay with Plasmodium falciparum [2] it was 21%; in the assay on HepG2 it was 10%.

On to `Cl.Oc1cccc(Nc2ccnc3cc(-c4ccccn4)ccc23)c1`, for which the Inhibition with Plasmodium falciparum [1] came out at 96%; with Plasmodium falciparum [2] it was 98%; in the assay on HepG2, 24%.

The values above are taken from ChEMBL document CHEMBL1157539, “Thousands of chemical starting points for antimalarial lead identification” (Nature, 2010).
